Assay results: publication PMC4552634, “A New Set of Chemical Starting Points with Plasmodium falciparum Transmission-Blocking Potential for Antimalarial Drug Discovery” (PLoS ONE, 2015)
About 3,200 (25%) of roughly 13,000 compounds showed an effect of 50% or more. The list shows a part of the results.

What follows are compounds tested on P. falciparum stage V gametocytes. Conditions: 48 h, 5 µM; inhibitor.
Parameters: BacTiter-Glo ATP luminescence viability of purified stage V gametocytes in 384-well plates, per cent inhibition versus DMSO

| Compound | % Inhibition [%] |
| --- | --- |
| COc1ccc2nc(C)cc(NN=Cc3cccc([N+](=O)[O-])c3)c2c1 [TCMDC-123972] | 49.98 |
| CC1(C)CNCc2cc(NC(=O)/C=C/c3ccc(Cl)cc3)ccc21 [TCMDC-141909] | 92.59 |
| Cc1nnsc1C(=O)Nc1cccc(-c2ccc(-c3nc4cc(F)ccc4[nH]3)s2)c1 [TCMDC-137089] | 59.58 |
| O=C(NCCN1CCCC1)c1ccc(-c2cccc(-c3nc4ccc(F)cc4[nH]3)c2)cc1 [TCMDC-132321] | -17.02 |
| Cc1nc(N)nc(N)c1CCCOc1ccccc1Br [TCMDC-138069] | -36.44 |
| O=C(N[C@@H](Cc1ccccc1)C(=O)NCCN1CCOCC1)c1ccc(O)c(-c2ccc(Cl)c(Cl)c2)c1 [TCMDC-140851] | 14.71 |
| CCC/C=C/c1c(CNCCCNc2cc(=O)c3ccccc3[nH]2)sc(CC)c1Br [TCMDC-140971] | 58.98 |
| CC(=O)Oc1cc(C(=O)Nc2ccc(Cl)cc2)cc2ccccc12 [TCMDC-123708] | 7.424 |
| N#Cc1cncc(-c2nc3c(N4CCN(c5cnccn5)CC4)cccc3n2CCNCc2ccccc2)c1 [TCMDC-133413] | -21.4 |
| COc1ccc(NC(=O)[C@H](C)Nc2cc(C)nc(NCC3CCCCC3)n2)cc1 [TCMDC-134922] | -9.943 |
| CC(C)COc1ccc(Cl)cc1Cc1nc(-c2nc3ccc(CN4CCN(C)CC4)cc3[nH]2)co1 [TCMDC-136812] | 12.89 |
| Cc1cc(NCCc2ccc(O)cc2)nc(NCC(c2ccccc2)c2ccccc2)n1 [TCMDC-138305] | 99.17 |
| O=C(/C=C/c1ccc(Cl)c(Cl)c1)NCCCCCN1CCCC(CNS(=O)(=O)c2ccc(F)cc2)C1 (stereo not shown) [TCMDC-139596] | 59.41 |
| COc1cc2nc(N(C)C)nc(Nc3ccc(OCc4ccccc4)cc3)c2cc1OC [TCMDC-137183] | 59.63 |
| COc1cc(Nc2ccnc3ccc(C(C)(C)C)cc23)cc(OC)c1OC [TCMDC-138886] | -36.54 |
| Cc1cc(N2CCOCC2)nc2ccc(NC(=O)c3ccc(Cl)c([N+](=O)[O-])c3)cc12 [TCMDC-125441] | -11.29 |
| O=C(CCn1cncn1)N1CCCC(c2[nH]c3ccccc3c2-c2ccncc2)C1 (stereo not shown) [TCMDC-125377] | -42.34 |
| CCN(CCCN1CCCCC1)c1cc(C)nc(Nc2cc(C)ccc2C)n1 [TCMDC-132449] | 18.24 |
| CCCCCCCCc1c(C)[nH]c(C)c(Br)c1=O [TCMDC-137437] | 29.73 |
| OC1(c2ccccc2)CCN(Cc2cccc(-c3c[nH]c4nc(NC5CCCC5)ncc34)c2)C1 (stereo not drawn) [TCMDC-133775] | -50.17 |
| COc1cc(NC(=O)N2CCOC(CCN3CCC4(CCc5ccccc54)CC3)(c3ccc(Cl)c(Cl)c3)C2)cc(OC)c1OC (stereo not shown) [TCMDC-135346] | -4.106 |
| O=C(Nc1ccc(Cl)c(Cl)c1)Nc1ccc(F)c([N+](=O)[O-])c1 [TCMDC-125042] | -17.87 |
| Cc1ccc(C(=O)Nc2ccc(Cl)c(N3CCN(CCc4ccccc4)CC3)c2)cc1 [TCMDC-133536] | -30.75 |
| CN(C)CCC1CCN(CCS(=O)(=O)c2cccc(Nc3ccc(-c4cccc(F)c4)cn3)c2)CC1 [TCMDC-134375] | 43.14 |

| Compound | % Inhibition [%] |
| --- | --- |
| CN(C)c1ccc(-c2ccc(C(=O)NC3CCN(Cc4cccc(C(F)(F)F)c4)CC3)s2)cc1 [TCMDC-134365] | -28.78 |
| O=C(Nc1ccc(F)c(Cl)c1)NC1CCN(c2ccnc3cc(Cl)ccc23)C1 (stereo not shown) [TCMDC-133404] | -39.28 |
| Cc1[nH]c(C)c(-c2ccc(-c3cc(C(F)(F)F)cc(C(F)(F)F)c3)nc2)c(=O)c1Br [TCMDC-136015] | 76.88 |
| O=C(Nc1cc(Cl)ccc1O)c1cc(-c2ccccc2O)no1 [TCMDC-125274] | -14.42 |
| COc1ccc2nc3cc(Cl)ccc3c(NCCCCCCNc3c4ccc(Cl)cc4nc4ccc(OC)cc34)c2c1 [TCMDC-137503] | 106.2 |
| COc1ccc2nccc([C@@H](O)CN3CCC(NCc4[nH]c5ccccc5c4F)CC3)c2c1 [TCMDC-141052] | 4.499 |
| O=C(Nc1cccc(OCCN2CCCC2)c1)Nc1ccc(Cl)c(Cl)c1 [TCMDC-139540] | 28.24 |
| COc1cccc(C=CC(=O)NC2CCC(CN3CCC(c4c[nH]c5ccccc45)CC3)CC2)c1OC (stereo not drawn) [TCMDC-139902] | 78.88 |
| Cc1ccc(O)cc1Nc1ccnc2cc(-c3csc(CNCCN4CCOCC4)n3)ccc12 [TCMDC-138457] | 16.99 |
| N#Cc1c(Cl)cccc1Oc1ccc(S(=O)(=O)N2CCC(CN3CCC(c4c[nH]c5ccccc45)CC3)CC2)cc1 [TCMDC-140172] | 15.16 |
| COc1cccc(CCc2c(CCNCCCCCCNCCc3ccccc3)ccc(OC)c2OC)c1 [TCMDC-132105] | 111.5 |
| CCC[C@@H]([C@@H](CC1CCCCC1)C(=O)N[C@H](C(=O)Nc1nccs1)C(C)(C)SC)N(O)C=O [TCMDC-138113] | -0.06569 |
| O=C(Nc1ccc(Cl)cc1)OCCn1nnnc1C(c1ccc(Cl)cc1)N1CCOCC1 (stereo not shown) [TCMDC-124138] | -11.24 |
| COc1ccc(CC2(c3ccc(F)cc3)N=C(N)N(CCCc3ccccc3)C2=O)cc1 (stereo not shown) [TCMDC-136462] | -20.11 |
| Cn1cc(C2CCN(CCCCNC(=O)c3ccc(-c4ccc(C(F)(F)F)cc4)c(CO)c3)CC2)c2ccccc21 [TCMDC-138748] | 65.02 |
| CN1CCN(Cc2ccc(-c3cc4nccc(Nc5ccc(Oc6ccccc6)cc5)c4cc3Cl)o2)CC1 [TCMDC-138463] | 37.01 |
| O=C(c1ccc(-c2ccc(Cl)cc2)o1)N1CCc2cc3nccc(N4CCN5CCC[C@H]5C4)c3cc21 [TCMDC-140116] | 93.89 |
| FC(F)(F)COc1c(CNCCCCCCNCc2ccc3ccccc3c2OCC(F)(F)F)ccc2ccccc12 [TCMDC-137833] | 67.85 |
| O=C(Nc1cccc(-c2cccc(-c3nc4ccc(C(F)(F)F)cc4[nH]3)c2)c1)c1ccc(=O)[nH]n1 [TCMDC-137031] | -1.351 |
| CC(C)(C(=O)Nc1ccc(C2CCC(NCC3CC3)CC2)c(Cl)c1)c1ccc(C(F)(F)F)cc1 (stereo not shown) [TCMDC-134642] | 92.31 |
| Cc1ccc(C(=O)Nc2cc(S(=O)(=O)N3CCCC3)ccc2OCC(F)(F)F)cc1 [TCMDC-124325] | -29.62 |
| O=C(Nc1ccc2ccccc2n1)c1ccccc1-c1ccccc1 [TCMDC-125339] | -5.994 |
| O=c1cc(NCCCNCc2cc(C(F)(F)F)ccc2Cl)[nH]c2ccccc12 [TCMDC-139422] | 4.715 |
| O=C(CNc1ccc(Cl)c(S(=O)(=O)N2CCCC2)c1)Nc1ccc(Br)cc1F [TCMDC-125102] | 24.63 |

| Compound | % Inhibition [%] |
| --- | --- |
| O=C(Nc1ccc(Cl)cc1)c1ccc(CN2CCCN(Cc3cccc(O)c3)CC2)cc1 [TCMDC-136406] | -22.52 |
| O=C(Cc1cnc[nH]1)Nc1ccc(-c2cccc(-c3nc4ccc(C(F)(F)F)cc4[nH]3)c2)cc1 [TCMDC-136949] | 9.618 |
| CN(C)CCCSc1ccccc1NC(=O)C=Cc1ccccc1 [TCMDC-125843] | 7.207 |
| Cc1c2c(nn1-c1ccccc1)C(c1ccccc1)N(c1ccccc1)C2=O (stereo not drawn) [TCMDC-131674] | -2.033 |
| O=C(NCCCCNCC(Cc1cccc(O)c1)c1ccccc1)c1ccc(NC(=O)c2ccc(Cl)cc2)cc1 (stereo not drawn) [TCMDC-138563] | -50.17 |
| CC(C)Cn1cc(C2CCN(CCN3CCC(CNC(=O)c4ccc(-c5ccc(C#N)cc5)cc4)CC3)CC2)c2ccccc21 [TCMDC-138849] | 100.8 |
| CCCC[C@@H](C(=O)NCCc1ccc(Cl)cc1)N1C(=O)CCC1C(=O)Nc1ccc(Cl)c(Cl)c1 (stereo partly drawn) [TCMDC-141410] | 67.56 |
| Cn1nccc1C(=O)NCCNCc1cccc(-c2ccc(-c3nc4ccccc4[nH]3)cc2)c1.O=C(O)C(F)(F)F [TCMDC-133019] | -30.97 |
| Cc1noc(C)c1C(=O)N1CCc2cc3nccc(N4CCN5CCC[C@H]5C4)c3cc21 [TCMDC-140041] | -37.7 |
| Cc1ccc(F)c(OCC2CCCN(c3ccc(C(=O)NC4CC4)cn3)C2)c1 (stereo not shown) [TCMDC-134035] | 18.85 |
| NC1=NC(c2ccccc2)(c2ccccc2)C(=O)N1CCOc1ccccc1 [TCMDC-136493] | -46.39 |
| CCOc1cc(Br)c(C(C)NC(=O)c2cccc(OC)c2)cc1OCC (stereo not drawn) [TCMDC-123742] | 47.1 |
| Cc1cccc(OC(C)C(=O)Nc2cc(C(F)(F)F)ccc2N2CCOCC2)c1 (stereo not shown) [TCMDC-125116] | -67.15 |
| Cc1c(C2CCN(CCCCNC(=O)c3ccc(-c4ccc(C#N)cc4)cc3)CC2)c2ccccc2n1CCO [TCMDC-138815] | -16.09 |
| COc1cc(C)c(C(O)CNC(C)CCc2ccccc2)cc1C (stereo not shown) [TCMDC-131251] | 28.09 |
| Cc1noc(C)c1-c1cccc(CNCc2cccc(-c3cccc(-c4nc5ccccc5[nH]4)c3)c2)c1.O=C(O)C(F)(F)F [TCMDC-133065] | 2.097 |
| Cc1csc(-c2nonc2NC(=O)COc2ccccc2C(C)C)n1 [TCMDC-125014] | -9.384 |
| CC(=O)Nc1cc(C(=O)Nc2cccc(-c3cccc(-c4nc5c(C)cccc5[nH]4)c3)c2)ccc1C [TCMDC-137040] | 72.59 |
| Cc1ccccc1OCCCc1c(C)nc(N)nc1N [TCMDC-138070] | -46.3 |
| CC(C)C(=O)NC(c1ccc(Cl)cc1)c1ccc2cccnc2c1O (stereo not shown) [TCMDC-124343] | 44.71 |
| Cc1[nH]nc2cc(F)c(-c3cc(OC[C@@H](N)Cc4ccccc4)cnc3-c3ccoc3)cc12 [TCMDC-136295] | 10.29 |
| CC(C)(CNC(=O)C1CCN(CCOc2ccc(Cl)cc2)CC1)c1nc(-c2ccc(Cl)c(O)c2)c(-c2ccncc2)[nH]1 [TCMDC-141124] | -30.29 |
